Data as given in PubChem BioAssay.
Results with a measured potency or affinity are listed apart. Unmarked numbers belong to inactive results.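 The calls were made as follows: active = a fitted half-maximal concentration no higher than twice the top valid tested dose, with signal falling as cells die; inconclusive = flat curve between -70% and -30%, or poor fit; inactive = the rest, including signal rising instead of falling.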

Assay: viability loss in HeLa cells – cell-based, ATP luminescence, cherry-pick samples, cytotoxicity control, dose response (AID 687004);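 also: 0% = neutral control median and -100% = staurosporine 10 µM control median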
Conditions: ATP luminescence (CellTiter-Glo), 48 h; series mostly up to 26 µM; activity change, negative = cytotoxicity: at the top concentration

Structure (SMILES)	activity change, negative = cytotoxicity
COCC(=O)NC[C@H]1N[C@H](CO)[C@H]1c1ccc(C2=CCCC2)cc1	9.9%
COc1ccc(C2CC(c3cccs3)=NN2C(=O)c2ccco2)cc1OC (configuration not stated)	3.51%
S=C(Nc1ccc(Cl)cc1Cl)Nc1ccccc1Oc1ccccc1	1.39%
Cc1cccc(C)c1NC(=O)C1CCCN1C(=O)NCc1ccccc1 (configuration not stated)	5.9%
CN1C[C@@H]2C(c3ccc(C(F)(F)F)cc3)C3(c4ccccc4)CC2(C3)[C@H]1c1ccccc1 (some centres not stated)	4.29%
Cc1ccc(OCC(=O)NC(C)c2ccccc2)cc1 (configuration not stated)	9.89%
COc1ccc(NC(=O)N(C)C[C@@H]2OCCCC[C@@H](C)Oc3ccc(NC(=O)Nc4ccc5c(c4)OCO5)cc3C(=O)N([C@@H](C)CO)C[C@H]2C)cc1	13.1% [at 23.5 µM]
Cc1noc(C)c1S(=O)(=O)Nc1ccc2c(c1)CC(=O)N([C@H](C)CO)C[C@H](C)[C@H](CN(C)S(=O)(=O)c1cccs1)O2	-6.05% [at 23.5 µM]
COc1cccc(S(=O)(=O)N(C)C[C@@H]2OCc3ccccc3-c3ccccc3C(=O)N([C@@H](C)CO)C[C@@H]2C)c1	0.204%
CNC[C@@H]1OCCCC[C@@H](C)Oc2ccc(NC(=O)NC(C)C)cc2C(=O)N([C@@H](C)CO)C[C@H]1C	21.9%
CCNC(=O)C[C@H]1CC[C@H](NC(=O)NC2CCCCC2)[C@@H](CO)O1	4.75%
CCCC(C)(C)C(=O)N1CCC1(C)C(=O)Nc1ccc(C)cc1 (configuration not stated)	3.54% [at 38 µM]
O=C(CC1CC1)N1[C@@H]2CN(S(=O)(=O)c3ccccc3)c3ccccc3[C@@H]2[C@@H]1CO	-0.175%
CO[C@@H]1CN(C)C(=O)c2cc(NS(=O)(=O)c3cccc(C)c3)ccc2OC[C@@H](C)NC[C@H]1C	6.41%
O=C(CN(c1ccc(F)cc1)S(=O)(=O)c1ccccc1)NCCSC1CCCCC1	-4.41%
C[C@H](O)C#Cc1ccc2c(c1)O[C@H](CN(C)Cc1ccncc1)[C@H](C)CN([C@H](C)CO)S2(=O)=O	24.2%
COc1ccc(N2CCN(C(=O)CSc3ncnc4c3cnn4-c3ccccc3C)CC2)cc1	0.165%
C[C@@H]1CCCCO[C@@H](CN(C)C(=O)CCCN(C)C)[C@@H](C)CN([C@H](C)CO)C(=O)c2cc(NC(=O)Cc3ccccc3)ccc2O1	11.4%
C[C@@H]1CCCCO[C@@H](CN(C)C(=O)Nc2ccc3c(c2)OCO3)[C@@H](C)CN([C@H](C)CO)C(=O)c2cc(NC(=O)Nc3cccc4ccccc34)ccc2O1	15.7% [at 23.5 µM]
COc1cccc(NC(=O)CN2CCN(S(=O)(=O)c3ccc(C(C)C)cc3)CC2)c1	7%
CCc1ccc(NC(=O)[C@H](C)NC(=O)C2CCN(C(=O)[C@@H](N)C(C)C)CC2)cc1	5.57%
O=C(Oc1ccc2c3c(c(=O)oc2c1)CCCC3)c1ccco1	4.37%
